The list is not random: actives were taken first. Their share in the collection is about 11%.
HSD17B inhib: blocks hydroxysteroid 17-beta dehydrogenase activity. Q99714. recombinant HSD17B10, NADH fluorescence kinetic. Potency, µM (top dose mostly 57.1 µM), usual class: inhibitors. 7.6% of 75,000 active. AID 893;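 further: the protocol describes HADH2 (HSD17B10) and not the HSD17B4 of the title; nearly all actives have a fitted effect of over 70% in size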
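Enzyme plus compound, 15 min room temperature; substrate mix added (NAD+ 1 mM, beta-hydroxybutyryl-CoA 90 uM final); plates read kinetically for NADH fluorescence. HADH2 was His-tagged, E. coli-derived, 20 nM.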
ERK AVP block: vasopressin-driven ERK pathway inhibition; Potency, µM (top dose mostly 57.5 µM), hits mostly inhibitors; 0.99% of 72,000 active; HEK293-V1b, vasopressin-stimulated pERK AlphaScreen; further: nearly all actives have a fitted effect of over 55% in size
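HEK293 cells stably expressing V1b receptor, preincubated 30 min at 37 °C with compound, then stimulated 5 min with 25 nM vasopressin. Phospho-ERK by AlphaScreen SureFire after 5 h RT; normalized to DMSO and vasopressin; AC50 by Hill fit.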
ALOX15 inhib: inhibitors of human 15-lipoxygenase (ALOX15). P16050. purified 15hLO-1, xylenol orange hydroperoxide absorbance. Potency, µM (highest dose often 57.1 µM), actives largely listed as inhibitors. 1.4% of 74,000 active. AID 887; further: nearly all actives have a fitted effect of over 55% in size
Target sequence (P16050 whole entry, looked up): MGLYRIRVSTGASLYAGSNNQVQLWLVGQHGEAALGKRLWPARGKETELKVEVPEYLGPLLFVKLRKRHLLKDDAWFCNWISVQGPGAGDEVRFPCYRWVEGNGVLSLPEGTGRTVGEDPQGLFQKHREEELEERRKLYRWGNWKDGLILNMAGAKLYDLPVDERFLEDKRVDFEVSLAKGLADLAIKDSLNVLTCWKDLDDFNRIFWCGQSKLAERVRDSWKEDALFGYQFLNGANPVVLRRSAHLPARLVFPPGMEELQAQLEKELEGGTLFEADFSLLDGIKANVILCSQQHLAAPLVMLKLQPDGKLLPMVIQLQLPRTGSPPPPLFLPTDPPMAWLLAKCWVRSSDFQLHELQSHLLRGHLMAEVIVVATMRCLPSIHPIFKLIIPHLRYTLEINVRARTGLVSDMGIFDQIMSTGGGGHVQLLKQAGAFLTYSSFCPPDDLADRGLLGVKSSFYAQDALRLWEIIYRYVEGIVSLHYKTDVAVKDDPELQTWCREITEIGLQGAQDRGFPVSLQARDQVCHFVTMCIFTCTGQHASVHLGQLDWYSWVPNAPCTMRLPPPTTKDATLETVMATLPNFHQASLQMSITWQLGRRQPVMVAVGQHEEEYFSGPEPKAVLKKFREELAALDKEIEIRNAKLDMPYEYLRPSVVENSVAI
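Readout: Fe(III)-xylenol orange absorbance, 573-to-405 nm ratio as reaction progress. Enzyme 40 nM purified human 15hLO-1, substrate 50 uM arachidonic acid, 6 min RT after 15 min compound preincubation; Hepes pH 7.5 buffer with Triton X-100.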
Luciferase inh: inhibitors of firefly luciferase. AID 411. Potency, µM (highest dose often 57.1 µM), most hits filed as inhibitors. 2.2% of 72,000 active. purified firefly luciferase, luminescence, 8 min. P08659; further: nearly all actives have a fitted effect of over 40% in size
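Titration-based qHTS; buffer 50 mM imidazole pH 7.2, 50 mM KCl, 7 mM MgCl2, 10 uM ATP, 0.01% Tween 20, 0.05% BSA; luciferase/luciferin detector mix added after compound; 8 min, ambient; luminescence.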
PK Bst: pyruvate kinase (B. stearothermophilus) modulation; Potency, µM; 1.2% of 51,000 active; purified pyruvate kinase, luminescence ATP production; ribose 5-phosphate activator present at AC10; AID 361; in the data active means potency below about 11 µM; inconclusive means mostly about 12 µM to 25 µM;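 the screen sought inhibitors and activators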
HADH2 inh: HADH2 (human) dehydrogenase inhibition | Potency, µM (titrated, usually from 57.1 µM), hits mostly inhibitors | recombinant HADH2, NADH fluorescence, beta-hydroxybutyryl-CoA | 3.4% of 73,000 active | Q99714; further: nearly all actives have a fitted effect of over 60% in size
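E. coli-expressed His-tagged HADH2 tested at 20 nM in alkaline Tris buffer (pH 9.0); oxidation of 90 uM beta-hydroxybutyryl-CoA with 1 mM NAD+ tracked fluorimetrically for 4 min.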
Of the large screens only hits and unclear results are named; the others gave an inactive call. Unless noted, the call rests on the fitted dose curve; in most records, active means well fitted curve in the direction sought with a large enough effect; inconclusive means small, poorly fitted or top-dose-only effect, or another doubt; inactive means no such curve, though single readings can be large; an effect the other way counts as inactive or inconclusive.

CC(=O)NC1(c2ccccc2)CCN(c2nc(C)cc(C)n2)CC1	HSD17B inhib 25µM
COc1ccccc1-n1cnc(N)c1C(C)=O	none
N#Cc1ccc(CN2CC[C@@]3(CCCN(C(=O)c4cccc(F)c4)C3)C2)cc1	none (no result: PK Bst)
CS(=O)(=O)Nc1cccc(-c2cc(Nc3ccccc3)ncn2)c1	none (no result: PK Bst)
CN(C)c1oc(-c2ccccc2Cl)nc1C#N	HSD17B inhib 25.1µM
CCOc1nc2ccccc2nc1NS(=O)(=O)c1ccccc1	HADH2 inh inconclusive
CCC(=O)Nc1c(OC(=O)CC)ccc2c(C)cc(=O)oc12	HSD17B inhib 10µM, HADH2 inh 3.16µM (no result: PK Bst)
CC(CO)(CO)N=Cc1cc(I)cc(I)c1O	HADH2 inh inconclusive (no result: PK Bst)
CN(CCc1ccccn1)c1ccc2c(c1)Cc1ccccc1-2	none (no result: PK Bst)
CC1CCN(C(=O)c2cc(-c3ccccc3O)on2)CC1	Luciferase inh 10µM (no result: PK Bst)
CCCN(CCC)c1nc(NC2CCN(C(=O)OCC)CC2)nc(OC)n1	ALOX15 inhib 32µM
CSc1ccc(C2C(C#N)=C(N)Oc3c2ccc(=O)c2c(C)oc(C)c32)cc1 (stereo not given)	HSD17B inhib 25µM, ERK AVP block inconclusive, ALOX15 inhib 16µM, HADH2 inh 25µM
Cc1cc(=O)[nH]c(SCC(=O)N2CCC(C(N)=O)CC2)n1	HADH2 inh inconclusive
CCOc1ccc2nc(NCCCNS(=O)(=O)c3ccccc3)c(C#N)cc2c1	HSD17B inhib 16µM (no result: PK Bst)
C/C(=N\O)c1ccc2c3c([nH]c2c1)CCCC3	HSD17B inhib 25µM, Luciferase inh 16µM, HADH2 inh 32µM (no result: PK Bst)
O=P(O)(CCP(=O)(O)c1ccccc1)c1ccccc1	none (no result: PK Bst)
O=C(NCCC[N+]1=CC=N[C@H]1c1ccccc1)N1CCCc2nc(-c3ccc(Br)cc3)ccc21	none (no result: PK Bst)
C=CCc1cccc2cc(C(=O)N(C)C)c(=O)oc12	HSD17B inhib inconclusive (no result: PK Bst)
COc1ccc(C(=O)/C=C/Nc2cc(C)on2)cc1	HSD17B inhib inconclusive, Luciferase inh 3.16µM (no result: PK Bst)
CCOc1ccccc1/C=C(\C#N)C(N)=O	none (no result: PK Bst)
Cc1nc2ccccc2c(=O)n1/N=C/c1ccncc1	ERK AVP block inconclusive (no result: PK Bst)
COc1ncc2nc(-c3cn(C)c4ccccc34)c(=O)n(C)c2n1	none (no result: PK Bst)
CCOc1ccc(OCc2cccc(C(=O)O)c2)cc1	Luciferase inh 0.79µM, PK Bst 0.76
COc1ccc(Nc2nc(C)c3ccccc3n2)cc1	ERK AVP block inconclusive, Luciferase inh inconclusive, PK Bst inconclusive
c1ccc(-n2c(-c3ccncc3)nnc2-c2cccs2)cc1	HSD17B inhib 31.6µM
CCCNC(=O)OC[C@@H]1O[C@H](CCON=C(C)C)C=C[C@@H]1Oc1ccc(OC)cc1	none (no result: PK Bst)
O=C(O)[C@H]1[C@H]2C[C@H]3c4[nH]c5ccccc5c4CCN3C[C@@H]2CC[C@@H]1O	HSD17B inhib inconclusive (no result: Luciferase inh, PK Bst, HADH2 inh)
O=C(c1ccco1)N1CCC[C@@]2(CCN(Cc3ccccc3)C2)C1	none (no result: PK Bst)
COC(=O)c1ccc(C(NC(=O)OCc2ccccc2)/C(F)=C/[C@@H](C)C(=O)Nc2ccc(OC)cc2)cc1 (stereo not given in full)	none (no result: Luciferase inh, PK Bst)
CCOC(=O)N1CCC(NC(=O)c2cc3c(C)nc4ccccc4c3o2)CC1	ERK AVP block 25µM (no result: PK Bst)
N#CC12C(N)=NC3(OCCO3)C1(C#N)C1=C(CCC1)NC2c1ccccc1 (stereo not given)	HSD17B inhib 20µM
COc1ccc(-n2c(C)cc(C(=O)Cn3c(NCCO)nc4ccccc43)c2C)cc1	ERK AVP block 10µM
COCCn1c(=O)c(-c2ccccc2)nc2cnc(Oc3ccc(OC)cc3)nc21	HSD17B inhib 32µM, ERK AVP block inconclusive (no result: PK Bst)
O=C(Cn1nnc(-c2ccccc2NC(=O)c2cccs2)n1)Nc1ccccc1	HSD17B inhib 25µM

Bioassay records (PubChem)
